This is one part of the list. Calls of active or inactive are those of the source.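 The calls were made as follows: active = inhibition above the hit threshold that was computed for the earlier primary screen (cut at about 30% in these data); inactive = the rest.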

The target in this assay is Sphingosine 1-phosphate receptor 3 (Homo sapiens) (UniProt Q99500). The experiment in a line: blockers of human S1P3 signalling – cell-based, confirmation (AID 1429).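 Also: 0% = S1P-stimulated wells and 100% = unstimulated DMSO-only wells.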 To be noted: CHO S1P3 NFAT-BLA reporter, FRET, antagonist mode; at 4.98 µM; stronger effect = higher value.
Chain of Sphingosine 1-phosphate receptor 3 (Homo sapiens) (Q99500 whole entry, looked up): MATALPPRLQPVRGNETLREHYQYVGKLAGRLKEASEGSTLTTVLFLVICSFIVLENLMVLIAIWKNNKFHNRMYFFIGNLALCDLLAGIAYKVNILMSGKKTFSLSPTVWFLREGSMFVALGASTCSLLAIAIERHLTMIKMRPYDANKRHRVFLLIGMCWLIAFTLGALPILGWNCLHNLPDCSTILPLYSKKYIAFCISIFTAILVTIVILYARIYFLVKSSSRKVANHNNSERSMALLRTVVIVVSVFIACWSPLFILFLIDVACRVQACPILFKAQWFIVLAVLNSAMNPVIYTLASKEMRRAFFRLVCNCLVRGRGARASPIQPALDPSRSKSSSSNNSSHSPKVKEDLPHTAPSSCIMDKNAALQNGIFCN
The inhibition is the drop in the measured response relative to a control, in per cent. Consider `O=C(N/N=C/c1coc2ccccc2c1=O)c1cc2ccccc2o1`, for which the inhibition was -18.6% (inactive).
The same measure for `Cc1ccc(NC(=O)CN(C)CC(=O)Nc2cccc(F)c2)cc1[N+](=O)[O-]`: 12.6% (inactive); for `CSc1ccc(CN(C)CC(=O)NCc2ccc(F)cc2)cc1`: -9.96% (inactive).
Take `CC[C@H]1CN2CCc3cc(OC)c(OC)cc3[C@@H]2C[C@@H]1C[C@H]1NCCc2cc(OC)c(OC)cc21`: the inhibition was 109% (active).
The same measure for `Nc1c(C(=O)c2cccs2)sc2nsc(SCCN3CCCCC3)c12`: 18.8% (inactive); for `S=C(NCCc1ccccc1)NCC1CCCO1` (stereo not given): -4.63% (inactive); for `CCN1/C(=C\c2ccc3ccccc3[n+]2CC)Sc2cc(C)ccc21`: 10.8% (inactive).
The value for `CCOC(=O)C1=C(C)N=C2c3ccccc3C(=O)C2C1c1ccc(Br)cc1` (stereo not given) was 77.8% (active); that for `CC(C)Oc1ccccc1C(=O)NC(CO)C(=O)O` (stereo not given) was -23.6% (inactive).
Regarding `CC(=O)c1c(C)[nH]c(C(=O)COC(=O)c2cccc(S(=O)(=O)N(C)c3ccccc3)c2)c1C`, the inhibition was 10.9% (inactive).

The values above are taken from PubChem BioAssay AID1429 (The Scripps Research Institute Molecular Screening Center, 2008).
